NALP1 yeast inh: inhibitors of NALP1 inflammasome in yeast; S. cerevisiae NALP1/ASC/caspase-1 growth, X-gal OD620, 72 h; inhibition, % at 10 µM; 0.61% of 280,000 active; AID 2071; in the data active = inhibition mostly above about 24%, no sharp cut-off; inactive = mostly below about 32%
tim23-1 inh: inhibits growth of tim23-1 mutant yeast. S. cerevisiae tim23-1 growth, BacTiter-Glo luminescence, 24 h. 1.3% of 330,000 active. AID 463212. inhibition, % at 20 µM;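 active = growth inhibition of the mutant yeast at or above 50%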;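 also: temperature-sensitive mutant grown at 25 °C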
NALP3 yeast inh: blocks the NALP3 inflammasome reconstituted in yeast; Yeast reconstituted NLRP3/ASC/caspase-1, beta-gal luminescence, 24 h; inhibition, % at 10 µM; 0.39% of 330,000 active; AID 2825;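 active = inhibition of 50% or more; inactive = inhibition below 50%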
tim10-1 inh: tim10-1 yeast growth inhibition; S. cerevisiae tim10-1 ts strain growth, BacTiter-Glo, 24 h; inhibition, % at 20 µM; 2.2% of 330,000 active; AID 463190;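 active = inhibition of at least 40%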;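 also: mutant grown at 25 °C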
TIM10 inh: TIM10 yeast growth inhibition; S. cerevisiae TIM10 strain growth, BacTiter-Glo luminescence, 24 h; inhibition, % at 10 µM; 1.4% of 330,000 active;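 active = inhibition of 40% or more at the single tested concentration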;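 also: wild-type TIM10 isogenic control strain grown at permissive 25 °C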
NALP3 yeast conf: confirmation of NALP3 inhibitors in yeast; shares compounds with NALP3 yeast inh; yeast expressing human NALP3, luminescence; inhibition, % at 10 µM; 81% of 1,300 active; AID 435006; in the data active = inhibition above about 48%
Casp1 ASC ctr: counter-screen for NALP3 inhibitors: yeast caspase-1-ASC | shares compounds with NALP3 yeast inh | yeast expressing Caspase-1-ASC, luminescence counter screen | inhibition, % at 10 µM | 66% of 1,000 active | AID 488784
NALP3 yeast rt: retest-confirmed inhibitor of NALP3 in yeast; shares compounds with NALP3 yeast inh; yeast expressing human NALP3, luminescence read-out; inhibition, % at 10 µM; 53% of 1,000 active; AID 488794
tim10-1 confirm: tim10-1 yeast growth inhibition, confirmed; inhibition, % at 20 µM; S. cerevisiae tim10-1 ts strain growth, BacTiter-Glo, 24 h; shares compounds with tim10-1 inh; AID 463213; 56% of 7,400 active;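 active = inhibition of yeast growth at or above a set limit in either of two repeat tests at 20 µM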;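 also: tim10-1 mutant grown at permissive 25 °C to find synthetic lethal compounds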
tim10 confirm: TIM10 yeast growth inhibition, confirmed; shares compounds with TIM10 inh; S. cerevisiae tim10 strain growth, BacTiter-Glo luminescence, 24 h; inhibition, % at 10 µM; 63% of 4,600 active; AID 463215;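 active = inhibition of yeast growth at or above a set limit in either of two replicates at 10 µM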; also: this counterscreen used the strain with wild-type TIM10
tim23-1 conf: tim23-1 yeast growth inhibition, confirmed; shares compounds with tim23-1 inh; S. cerevisiae tim23-1 growth, BacTiter-Glo luminescence, 24 h; inhibition, % at 20 µM; 83% of 4,400 active;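 active = inhibition above about 39% in either of two replicate wells at 20 µM, limit read from the data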;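 also: temperature-sensitive tim23-1 mutant grown at 25 °C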
Large screens that a line does not name were inactive (follow-up assays come after a bar, where shown). Only some compounds are listed: those with a hit (about 4.1% of all), similar ones and a draw of the others. Rule as the data show it, unless noted: active = inhibition above about 50%; inactive = the rest.

CCCCC(=O)Oc1c(S(=O)(=O)c2ccc(C)cc2)c(C)nn1C(C)(C)C	none
O=C(Nc1nccs1)c1cc2c(s1)-c1ccccc1OC2	NALP3 yeast inh 53.8, tim10-1 inh 59.0 | NALP3 yeast conf 66.8 | Casp1 ASC ctr inactive | NALP3 yeast rt inactive | tim10-1 confirm inactive
O=C(CCC(=O)N(CC(=O)NC1CCCC1)Cc1ccccc1Cl)Nc1nccs1	none
COc1cccc2cc(C(C)=O)oc12	none
O=C(NCCCN1CCOCC1)c1c(O)c2cc(Br)cc(Br)c2[nH]c1=O	NALP3 yeast inh 62.7, tim10-1 inh 51.0, TIM10 inh 67.0 | NALP3 yeast conf 81.2 | Casp1 ASC ctr inactive | NALP3 yeast rt inactive | tim10-1 confirm 46.7 | tim10 confirm 74.0
Cc1ccc2nc(NC(=O)Cn3nc(C)c([N+](=O)[O-])c3C)sc2c1	tim23-1 inh 51, TIM10 inh 48 | NALP3 yeast conf inactive | tim10 confirm inactive | tim23-1 conf 65
CCc1ccccc1NCC(=O)Nc1ccc(Cl)c(C(F)(F)F)c1	tim23-1 inh 51.7, tim10-1 inh 68.3, TIM10 inh 47.9 (no result: NALP1 yeast inh) | tim10-1 confirm 54.2 | tim10 confirm inactive | tim23-1 conf 57.1
COC(=O)c1cc(OC)c(OC)cc1NC(=O)c1csc(C)c1	none
CCOc1ccc(N2C(=O)CN=C2Nc2ccccc2Cl)cc1	none
COC(=O)c1ccc(NC(=O)CSCc2ccccc2C)cc1	none
Cc1ccc(Sc2ccc(NC(=O)CCl)cc2)cc1C	NALP1 yeast inh 57, tim23-1 inh 66, NALP3 yeast inh 66, tim10-1 inh 50, TIM10 inh 40 | NALP3 yeast conf 76 | Casp1 ASC ctr 62 | NALP3 yeast rt 66 | tim10-1 confirm 52 | tim10 confirm 39 | tim23-1 conf 76
CCc1ccc(NC(=O)c2nc(S(=O)(=O)Cc3ccccc3)ncc2Cl)cc1	tim23-1 inh 66, NALP3 yeast inh 60 | NALP3 yeast conf 73 | Casp1 ASC ctr 54 | NALP3 yeast rt 66 | tim23-1 conf inactive
Cc1ccc(C)c(Sc2ccc(NC(=O)CCl)cc2)c1	tim23-1 inh 74, NALP3 yeast inh 81, tim10-1 inh 57, TIM10 inh 51 (no result: NALP1 yeast inh) | NALP3 yeast conf 81 | Casp1 ASC ctr 88 | NALP3 yeast rt 74 | tim10-1 confirm 55 | tim10 confirm 36 | tim23-1 conf 49
Cc1ccc(C(C[N+](=O)[O-])c2c(-c3ccccc3O)[nH][nH]c2=O)cc1 (stereo not given)	NALP1 yeast inh 114, tim23-1 inh 66, NALP3 yeast inh 51, tim10-1 inh 44 | NALP3 yeast conf 51 | Casp1 ASC ctr 77 | NALP3 yeast rt 58 | tim10-1 confirm 37 | tim23-1 conf 56
COc1ccc(Cc2nnc(SCC(=O)Nc3ccc(N4CCOCC4)cc3)o2)cc1	none
CCC1CCCCN1CCCNC(=O)CCC(=O)N1CCOc2ccccc21 (stereo not given)	none
O=C(NCc1ccc2c(c1)OCO2)Nc1ccc(F)cc1	none
CCC(C)NC(=O)C1CCN(S(=O)(=O)c2cccs2)CC1 (stereo not given)	none
O=C(NCc1ccc(Cl)cc1)C1CC(O)CN1S(=O)(=O)c1ccc(Cl)cc1 (stereo not given)	none
COc1ccc(N2CCN(C(CNC(=O)C(=O)NCc3ccc4c(c3)OCO4)c3ccco3)CC2)cc1 (stereo not given)	none
COc1ccccc1C(=O)Nc1nc2ccccc2[nH]1	tim23-1 inh 85, NALP3 yeast inh 60, tim10-1 inh 67, TIM10 inh 68 | NALP3 yeast conf 78 | Casp1 ASC ctr 79 | NALP3 yeast rt inactive | tim10-1 confirm 66 | tim10 confirm 55 | tim23-1 conf 83

Compound activity deposited in PubChem BioAssay by Sanford-Burnham Center for Chemical Genomics.
